Our source for the outcome and AC50 values is PubChem BioAssay (EPA / NIEHS).

Common to all, as to conditions: mRNA level, 48 h; actives raise or lower the signal
Read-out in experiment [1]: Tumor necrosis factor receptor superfamily member 6 (Homo sapiens) (UniProt P25445)
As to the kind of experiment: LTEA_HepaRG_FAS: Life Technologies and Expression Analysis (LTEA) Assay for Fas cell surface death receptor (FAS) using HepaRG (AID 2283447). The essentials: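 Differentiated HepaRG cells in serum-free induction medium were exposed 48 h to 8 half-log concentrations up to 100 uM in 0.5% DMSO, in duplicate. FAS mRNA was measured by qRT-PCR normalised to ACTB, GAPDH and POLR2A; bidirectional fit versus DMSO.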

Read-out in experiment [2]: Fatty acid synthase (Homo sapiens) (UniProt P49327)
As to the kind of experiment: LTEA_HepaRG_FASN: Life Technologies and Expression Analysis (LTEA) Assay for Fatty Acid Synthase (FASN) using HepaRG (AID 2283448). The gist of the method: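 Differentiated human HepaRG cells were exposed for 48 h in serum-free induction medium to eight half-log concentrations up to 100 uM in 0.5% DMSO, in duplicate. FASN mRNA was quantified by TaqMan qRT-PCR, normalized to ACTB/GAPDH/POLR2A, and fitted bidirectionally against DMSO.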

Read-out in experiment [3]: Cyclin Dependent Kinase Inhibitor 1A (CDKN1A), CDKN1A (gene 1026)
Kind of experiment: LTEA_HepaRG_CDKN1A: Life Technologies and Expression Analysis (LTEA) Assay for Cyclin Dependent Kinase Inhibitor 1A (CDKN1A) using HepaRG (AID 2283450). The essentials:
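Differentiated human HepaRG cells, pre-cultured 48 h, were exposed in duplicate for 48 h in serum-free induction medium to eight half-log concentrations up to 100 uM (0.5% DMSO). CDKN1A mRNA was measured by qRT-PCR, normalized to ACTB/GAPDH/POLR2A, bidirectionally fitted versus DMSO.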

Read-out in experiment [4]: Cyclin D1 (CCND1), CCND1 (gene 595)
Kind of experiment: LTEA_HepaRG_CCND1: Life Technologies and Expression Analysis (LTEA) Assay for Cyclin D1 (CCND1) using HepaRG (AID 2283451). The essentials: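 Differentiated human HepaRG cells in serum-free induction medium were exposed 48 h to eight half-log concentrations up to 100 uM in 0.5% DMSO; mRNA quantified by TaqMan qRT-PCR, normalized to ACTB, GAPDH, POLR2A, fitted bidirectionally versus DMSO.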

Read-out in experiment [5]: catalase (CAT), CAT (gene 847)
Kind of experiment: LTEA_HepaRG_CAT: Life Technologies and Expression Analysis (LTEA) Assay for catalase (CAT) using HepaRG (AID 2283452). The gist of the method: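 HepaRG cells in serum-free induction medium, 0.5% DMSO vehicle, exposed 48 h in duplicate over 8 half-log concentrations from 100 uM. CAT mRNA measured by qRT-PCR, normalized to ACTB, GAPDH, POLR2A; bidirectional fit versus DMSO.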

Read-out in experiment [6]: flavin-containing dimethylaniline monooxygenases 3 (FMO3), FMO3 (gene 2328)
As to the kind of experiment: LTEA_HepaRG_FMO3: Life Technologies and Expression Analysis (LTEA) Assay for flavin-containing dimethylaniline monooxygenases 3 (FMO3) using HepaRG (AID 2283453). The essentials: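 HepaRG, 48 h exposure, 8-pt half-log series from 100 uM, 0.5% DMSO vehicle, duplicates; FMO3 transcript by Fluidigm TaqMan qRT-PCR, housekeeping-normalized; gain/loss fit vs DMSO.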

Read-out in experiment [7]: Cytochrome P450 (CYP1A1), CYP1A1 (gene 1543)
As to the kind of experiment: LTEA_HepaRG_CYP1A1: Life Technologies and Expression Analysis (LTEA) Assay for Cytochrome P450 (CYP1A1) using HepaRG (AID 2283454). The gist of the method: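 Differentiated HepaRG cells in serum-free induction medium were exposed in duplicate for 48 h to eight half-log concentrations up to 100 uM in 0.5% DMSO. CYP1A1 mRNA was quantified by TaqMan qRT-PCR, normalized to ACTB, GAPDH and POLR2A.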

Read-out in experiment [8]: CFLAR gene, CFLAR (gene 8837)
As to the kind of experiment: LTEA_HepaRG_CFLAR: Life Technologies and Expression Analysis (LTEA) Assay for CFLAR gene using HepaRG (AID 2283455). The gist of the method: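 Differentiated HepaRG cells in serum-free induction medium were exposed 48 h in duplicate to eight half-log concentrations up to 100 uM in 0.5% DMSO; mRNA measured by TaqMan qRT-PCR, normalized to ACTB, GAPDH, POLR2A; bidirectional fitting versus DMSO.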

Read-out in experiment [9]: Forkhead box O1 (FOXO1), FOXO1 (gene 2308)
Kind of experiment: LTEA_HepaRG_FOXO1: Life Technologies and Expression Analysis (LTEA) Assay for Forkhead box O1 (FOXO1) using HepaRG (AID 2283456). The gist of the method:
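Differentiated HepaRG cells, in serum-free induction medium with 0.5% DMSO, exposed 48 h in duplicate to 8-point half-log series from 100 uM. FOXO1 mRNA measured by TaqMan qRT-PCR, normalized to ACTB, GAPDH, POLR2A; bidirectional fit versus DMSO.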

Read-out in experiment [10]: growth arrest and DNA damage 45 (GADD45A), GADD45A (gene 1647)
As to the kind of experiment: LTEA_HepaRG_GADD45A: Life Technologies and Expression Analysis (LTEA) Assay for growth arrest and DNA damage 45 (GADD45A) using HepaRG (AID 2283458). The essentials: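 Differentiated HepaRG cells were exposed in duplicate for 48 h in serum-free induction medium to 8-point half-log concentrations up to 100 uM in 0.5% DMSO. GADD45A mRNA was measured by TaqMan qRT-PCR, normalized to ACTB, GAPDH and POLR2A, with bidirectional fitting versus DMSO.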

Read-out in experiment [11]: Forkhead box O3 (FOXO3), FOXO3 (gene 2309)
Kind of experiment: LTEA_HepaRG_FOXO3: Life Technologies and Expression Analysis (LTEA) Assay for Forkhead box O3 (FOXO3) using HepaRG (AID 2283459). The gist of the method:
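Differentiated human HepaRG cells, 48 h post-plating, exposed in duplicate for 48 h in serum-free induction medium; 8-point half-log series from 100 uM in 0.5% DMSO. FOXO3 mRNA by TaqMan qRT-PCR, normalized to ACTB/GAPDH/POLR2A; bidirectional fit versus DMSO.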

Read-out in experiment [12]: ABC Transporter (ABCB1), ABCB1 (gene 5243)
As to the kind of experiment: LTEA_HepaRG_ABCB1: Life Technologies and Expression Analysis (LTEA) Assay for ABC Transporter (ABCB1) using HepaRG (AID 2283460). The gist of the method: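 HepaRG cells exposed in duplicate for 48 h in serum-free induction medium to eight half-log concentrations up to 100 uM in 0.5% DMSO. ABCB1 mRNA quantified by qRT-PCR, normalised to ACTB, GAPDH and POLR2A; fitted bidirectionally versus DMSO.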

Read-out in experiment [13]: growth arrest and DNA damage 45 (GADD45B), GADD45B (gene 4616)
Kind of experiment: LTEA_HepaRG_GADD45B: Life Technologies and Expression Analysis (LTEA) Assay for growth arrest and DNA damage 45 (GADD45B) using HepaRG (AID 2283461). The gist of the method:
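Differentiated HepaRG cells, plated 48 h then switched to serum-free induction medium, were exposed 48 h in duplicate to eight half-log concentrations from 100 uM in 0.5% DMSO; mRNA quantified by qRT-PCR, normalized to ACTB/GAPDH/POLR2A, bidirectional fit versus DMSO.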

Read-out in experiment [14]: ABC Transporter (ABCC3), ABCC3 (gene 8714)
As to the kind of experiment: LTEA_HepaRG_ABCC3: Life Technologies and Expression Analysis (LTEA) Assay for ABC Transporter (ABCC3) using HepaRG (AID 2283462). The essentials: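 HepaRG cells in serum-free induction medium were exposed for 48 h in duplicate to 8-point half-log concentrations topping at 100 uM in 0.5% DMSO. ABCC3 mRNA was measured by qRT-PCR normalized to ACTB, GAPDH and POLR2A, with bidirectional fitting versus DMSO.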

Read-out in experiment [15]: ABC Transporter (ABCB11), ABCB11 (gene 8647)
Kind of experiment: LTEA_HepaRG_ABCB11: Life Technologies and Expression Analysis (LTEA) Assay for ABC Transporter (ABCB11) using HepaRG (AID 2283463). The essentials:
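Differentiated human HepaRG cells in serum-free induction medium, dosed in duplicate for 48 h. Eight-point half-log series from 100 uM in 0.5% DMSO; ABCB11 mRNA by qRT-PCR, normalized to ACTB, GAPDH, POLR2A, fitted bidirectionally versus DMSO.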

Read-out in experiment [16]: ABC Transporter (ABCC2), ABCC2 (gene 1244)
Kind of experiment: LTEA_HepaRG_ABCC2: Life Technologies and Expression Analysis (LTEA) Assay for ABC Transporter (ABCC2) using HepaRG (AID 2283464). The essentials:
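HepaRG cells were plated 48 h, switched to serum-free induction medium, then exposed in duplicate for 48 h to 8 concentrations (top 100 uM, half-log steps, 0.5% DMSO). ABCC2 mRNA was measured by qRT-PCR normalized to ACTB/GAPDH/POLR2A; bidirectional fitting versus DMSO.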

Read-out in experiment [17]: Broad substrate specificity ATP-binding cassette transporter ABCG2 (Homo sapiens) (UniProt Q9UNQ0)
As to the kind of experiment: LTEA_HepaRG_ABCG2: Life Technologies and Expression Analysis (LTEA) Assay for ABC Transporter (ABCG2) using HepaRG (AID 2283465). The essentials: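 Differentiated HepaRG cells were exposed for 48 h in serum-free induction medium to 8 half-log concentrations, top 100 uM, in 0.5% DMSO. ABCG2 mRNA was measured by qRT-PCR, normalized to ACTB, GAPDH and POLR2A, with bidirectional fitting versus DMSO.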

Read-out in experiment [18]: Cyclin D2 (CCND2), CCND2 (gene 894)
Kind of experiment: LTEA_HepaRG_CCND2: Life Technologies and Expression Analysis (LTEA) Assay for Cyclin D2 (CCND2) using HepaRG (AID 2283449).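 Also: CCND2 transcript measured by TaqMan qRT-PCR and normalised to three housekeeping genes.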 The essentials: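 Chemicals in 0.5% DMSO, eight half-log concentrations from 100 uM top, were applied in duplicate for 48 h to human HepaRG cells in serum-free induction medium. CCND2 mRNA by TaqMan qRT-PCR, normalised to ACTB/GAPDH/POLR2A; bidirectional fit versus DMSO.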

Active and inactive are the calls of the source. The calls were made as follows: active = hit-call score of the fitted dose curve at least 0.9, where 1 is the maximum; inactive = score below 0.9.

Broad substrate specificity ATP-binding cassette transporter ABCG2 (Homo sapiens), sequence (Q9UNQ0 whole entry, looked up): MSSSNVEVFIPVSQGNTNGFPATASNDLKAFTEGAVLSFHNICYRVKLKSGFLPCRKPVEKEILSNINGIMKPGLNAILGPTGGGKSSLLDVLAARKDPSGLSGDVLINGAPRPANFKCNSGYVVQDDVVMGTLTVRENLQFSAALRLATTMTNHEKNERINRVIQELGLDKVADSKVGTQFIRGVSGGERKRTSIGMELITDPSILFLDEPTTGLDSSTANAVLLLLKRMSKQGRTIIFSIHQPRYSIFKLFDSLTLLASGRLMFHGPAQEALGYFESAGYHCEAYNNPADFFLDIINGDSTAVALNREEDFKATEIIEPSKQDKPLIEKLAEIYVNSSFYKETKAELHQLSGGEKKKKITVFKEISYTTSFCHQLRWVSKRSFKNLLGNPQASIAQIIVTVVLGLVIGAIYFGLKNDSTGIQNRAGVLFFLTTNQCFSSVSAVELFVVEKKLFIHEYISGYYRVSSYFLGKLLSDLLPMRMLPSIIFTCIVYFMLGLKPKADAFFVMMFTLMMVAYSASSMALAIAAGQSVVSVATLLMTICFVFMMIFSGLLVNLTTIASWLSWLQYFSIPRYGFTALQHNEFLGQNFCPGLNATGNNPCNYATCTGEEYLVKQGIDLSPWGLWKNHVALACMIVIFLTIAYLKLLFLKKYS
Fatty acid synthase (Homo sapiens), sequence (P49327 whole entry, looked up): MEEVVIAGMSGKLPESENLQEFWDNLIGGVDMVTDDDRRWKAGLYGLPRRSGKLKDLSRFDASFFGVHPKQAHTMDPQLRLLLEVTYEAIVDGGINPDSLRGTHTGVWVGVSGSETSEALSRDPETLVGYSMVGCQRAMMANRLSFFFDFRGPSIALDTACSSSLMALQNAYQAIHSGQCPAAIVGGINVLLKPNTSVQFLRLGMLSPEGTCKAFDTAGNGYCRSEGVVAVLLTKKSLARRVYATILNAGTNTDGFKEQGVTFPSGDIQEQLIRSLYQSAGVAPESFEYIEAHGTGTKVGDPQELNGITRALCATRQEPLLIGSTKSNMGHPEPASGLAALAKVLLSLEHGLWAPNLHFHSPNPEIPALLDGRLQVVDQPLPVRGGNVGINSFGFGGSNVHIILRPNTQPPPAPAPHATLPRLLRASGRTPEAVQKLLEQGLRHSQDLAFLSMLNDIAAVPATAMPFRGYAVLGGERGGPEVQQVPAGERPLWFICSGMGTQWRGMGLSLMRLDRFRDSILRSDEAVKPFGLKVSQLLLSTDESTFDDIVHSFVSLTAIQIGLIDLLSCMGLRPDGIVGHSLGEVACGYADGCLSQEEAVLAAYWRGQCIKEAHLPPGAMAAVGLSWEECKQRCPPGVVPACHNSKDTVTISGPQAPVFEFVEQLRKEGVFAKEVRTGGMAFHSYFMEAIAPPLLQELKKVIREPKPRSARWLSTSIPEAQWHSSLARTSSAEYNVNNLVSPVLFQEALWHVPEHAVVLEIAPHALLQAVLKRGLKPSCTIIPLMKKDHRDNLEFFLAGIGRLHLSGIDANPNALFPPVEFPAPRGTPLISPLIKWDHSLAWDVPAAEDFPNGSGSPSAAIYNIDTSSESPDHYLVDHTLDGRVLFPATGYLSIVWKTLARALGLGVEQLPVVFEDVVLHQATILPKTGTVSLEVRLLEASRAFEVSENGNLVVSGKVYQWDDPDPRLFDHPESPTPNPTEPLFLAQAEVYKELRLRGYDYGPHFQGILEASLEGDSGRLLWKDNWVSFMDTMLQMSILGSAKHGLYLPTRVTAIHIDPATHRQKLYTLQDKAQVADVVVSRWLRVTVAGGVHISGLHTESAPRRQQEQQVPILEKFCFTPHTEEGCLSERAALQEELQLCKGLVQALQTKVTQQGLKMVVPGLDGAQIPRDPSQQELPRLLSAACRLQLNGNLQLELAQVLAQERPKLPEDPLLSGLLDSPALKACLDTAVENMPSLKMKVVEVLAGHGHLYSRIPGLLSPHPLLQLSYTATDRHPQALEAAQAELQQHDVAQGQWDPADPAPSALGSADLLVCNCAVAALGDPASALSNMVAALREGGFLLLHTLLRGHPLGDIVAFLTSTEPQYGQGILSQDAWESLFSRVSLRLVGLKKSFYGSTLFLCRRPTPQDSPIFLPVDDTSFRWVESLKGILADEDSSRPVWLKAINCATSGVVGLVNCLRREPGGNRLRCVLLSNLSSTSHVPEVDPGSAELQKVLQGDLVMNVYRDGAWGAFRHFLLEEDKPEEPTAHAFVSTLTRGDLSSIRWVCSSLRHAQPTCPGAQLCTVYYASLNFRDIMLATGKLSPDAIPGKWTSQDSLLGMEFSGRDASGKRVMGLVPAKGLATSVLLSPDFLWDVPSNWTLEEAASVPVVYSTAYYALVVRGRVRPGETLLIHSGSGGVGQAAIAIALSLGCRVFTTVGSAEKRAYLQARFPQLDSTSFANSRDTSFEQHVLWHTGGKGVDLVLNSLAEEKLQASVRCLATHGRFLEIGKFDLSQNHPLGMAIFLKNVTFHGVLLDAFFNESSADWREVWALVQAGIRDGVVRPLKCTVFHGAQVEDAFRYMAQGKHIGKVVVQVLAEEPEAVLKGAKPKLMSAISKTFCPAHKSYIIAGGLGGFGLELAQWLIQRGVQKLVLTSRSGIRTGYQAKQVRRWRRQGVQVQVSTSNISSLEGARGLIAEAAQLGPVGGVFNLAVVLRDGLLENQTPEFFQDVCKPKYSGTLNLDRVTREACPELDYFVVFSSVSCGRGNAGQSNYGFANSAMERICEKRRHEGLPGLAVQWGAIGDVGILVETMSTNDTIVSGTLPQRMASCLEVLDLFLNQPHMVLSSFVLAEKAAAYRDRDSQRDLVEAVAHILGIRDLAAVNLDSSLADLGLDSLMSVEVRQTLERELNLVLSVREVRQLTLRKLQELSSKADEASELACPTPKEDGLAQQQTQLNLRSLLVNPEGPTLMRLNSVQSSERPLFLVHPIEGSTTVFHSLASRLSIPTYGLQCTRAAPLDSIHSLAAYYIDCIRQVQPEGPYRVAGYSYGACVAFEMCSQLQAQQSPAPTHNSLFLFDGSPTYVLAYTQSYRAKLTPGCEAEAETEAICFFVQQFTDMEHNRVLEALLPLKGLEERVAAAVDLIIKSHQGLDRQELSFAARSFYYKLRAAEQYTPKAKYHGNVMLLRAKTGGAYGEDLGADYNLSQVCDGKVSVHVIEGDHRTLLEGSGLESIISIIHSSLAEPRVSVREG

With `CN1COCN(Cc2cnc(Cl)s2)C1=N[N+](=O)[O-]`, the compound was called inactive in experiment [1], in experiment [2], in experiment [3], in experiment [4], in experiment [5] and in experiment [6]. In addition, the result in experiment [7], in [8], in experiment [9], in [10], in [11] and in [12] was inactive. Further, the outcome in experiment [13], in experiment [14], in experiment [15], in experiment [16] and in [17] was inactive.
Turning to `CCc1cnc(C2=NC(C)(C(C)C)C(=O)N2)c(C(=O)O)c1` (stereo not given), the compound was classed as inactive in experiment [1], in experiment [2], in experiment [18], in experiment [3], in experiment [4] and in experiment [5]. For the same compound, the outcome in experiment [6], in experiment [7], in experiment [8], in experiment [9], in [10] and in experiment [11] was inactive. In addition, the outcome in experiment [12], in experiment [13], in experiment [14], in experiment [15], in experiment [16] and in experiment [17] was inactive.
Turning to `N#CSCSC#N`, the call in experiment [1], in experiment [18], in experiment [3], in [4], in experiment [10] and in experiment [12] was inactive. The compound was classed as inactive in [14], in experiment [16] and in [17]. The concentration at half-maximal activity (AC50) in experiment [2] was 64.6 µM (active); in experiment [5], 74.9 µM (active); in experiment [6], 83.2 µM (active); in experiment [7] it was 50 µM (active); in [8], 75.2 µM (active); in experiment [9], 80.6 µM (active). Also, the half-maximal activity concentration (AC50) in experiment [11] was 84.9 µM (active); in [13] it was 50 µM (active); in experiment [15], 50 µM (active).
With `CCCOc1nn(C(=O)NS(=O)(=O)c2ccccc2C(=O)OC)c(=O)n1C`, the compound was called inactive in experiment [2], in experiment [3], in experiment [4], in [5], in experiment [6] and in [7]. Also, the compound was called inactive in [8], in [9], in experiment [10], in experiment [11], in experiment [12] and in experiment [13]. Also, the compound was called inactive in experiment [14], in [15], in [16] and in [17]. In addition, the concentration at half-maximal activity (AC50) in experiment [18] is 67.7 µM (active).
